Measured values as given in PubChem BioAssay (NCATS).
Values without a mark were called inactive. Records with an inconclusive call do not appear. A call without a number means that no potency is given here. Calls of active or inactive are those of the source. Calls come from the whole dose curve; as a rule, active = well fitted curve in the direction sought with a large enough effect; inconclusive = small, poorly fitted or top-dose-only effect, or another doubt; inactive = no such curve, though single readings can be large; an effect the other way counts as inactive or inconclusive.

Tests used:
[1] = Primary fluorescence-based thiol-reactive (MSTI) qHTS assay for identification of artifact compounds. (AID 1845221); details: MSTI thiol-reactivity probe, 1 h; series mostly up to 53.8 µM; note: nearly all actives have a fitted effect of over 65% in size; note: potency is the fitted concentration of half-maximal effect;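 for activity change, negative = thiol reactive: thiol-reactive compounds lower the probe fluorescence signal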
Summary of the method: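 qHTS titration of compound; 4 uM MSTI, PBS pH 7.4, 2% DMSO; 1 h RT, dark; fluorescence 525/598 nm; normalized to Acetyl-MSTI and MSTI; 4-parameter Hill fit.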

[2] = system: Nanoluciferase (engineered Oplophorus gracilirostris luciferase); assay: Primary Nanoluciferase (NLuc) qHTS assay for identification of artifact compounds. (AID 1845222); details: NLuc-conditioned medium, Nano-Glo luminescence, 5 min; series mostly up to 54.1 µM; note: potency is the fitted concentration of half-maximal effect;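 for activity, negative = inhibition: NLuc secreted into diluted conditioned medium of S16 cells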
Summary of the method: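 qHTS format, against NLuc in S16 cell-conditioned medium. Nano-Glo substrate 1:100 was added after 15 min at room temperature. Luminescence was taken after a further 5 min.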

[3] = Primary redox qHTS assay for identification of artifact compounds. (AID 1845223); details: Amplex Red/HRP redox cycling with DTT, fluorescence; series mostly up to 53.8 µM
Summary of the method: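 Redox-cycling detection via DTT (250 uM final) oxidation coupled to Amplex Red (25 uM)/HRP (250 mU/mL) in HBSS. 15 min preincubation plus 30 min after DTT, room temperature. Ex/Em 525/598 nm; 4-parameter Hill fit against DMSO and 10 uM DA3003.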

SMILES	Potency [1]	Potency [2]	Potency [3]	activity change, negative = thiol reactive [1]	activity, negative = inhibition [2]	redox activity (% of DA3003) [3]
CCNC(=O)C1CC(F)(c2ccc(CN3CCCC3)c(F)c2)C1 (configuration not stated)	inactive	inactive	inactive			
O=C(OCC(O)CO[C@@H]1O[C@H](C(=O)O)[C@@H](O)[C@H](O)[C@H]1O)c1ccccc1 (some centres not stated)	6.56 µM (active)	inactive	inactive			
C=C1C(OC(C)=O)CCC2(C)CCC(C(C)(C)O)CC12 (configuration not stated)	inactive	inactive	inactive			
C[C@]1(O)CC[C@@H]2C(C(=O)O)=CO[C@@H](O[C@@H]3O[C@H](COC(=O)/C=C/c4ccc(O)c(O)c4)[C@@H](O)[C@H](O)[C@H]3O)[C@@H]21	3.27 µM (active)	inactive	inactive			
CC(=O)OC1CCC2(C)C(CCC3(C)C2CC=C2C4CC(C)(C)CCC4(C)CCC23C)C1(C)C(=O)O (configuration not stated)	inactive	inactive	inactive			
OC[C@H]1O[C@@H](OCc2ccccc2)[C@H](O)[C@@H](O)[C@@H]1O	5.32 µM (active)	inactive	inactive			
CN1CCN(c2nc(-c3ccc(C(=O)NC4(C(=O)NCC#N)CCCCC4)cc3)cs2)CC1	inactive	inactive	inactive			
O=C(O)Cn1nnc(-c2ccc(CN(CCCCOc3ccc(CN4CCCC4)cc3)CCc3ccccc3)cc2)n1	inactive	inactive	inactive			
COc1ccnc2[nH]cc(C(=O)C(=O)N3CCN(C(=O)c4ccccc4)CC3C)c12 (configuration not stated)	inactive	inactive	inactive			
O=C(O)CC1CCC(c2ccc(-c3ccc(Nc4ccc(C(F)(F)F)nc4)cn3)cc2)CC1 (configuration not stated)	inactive	inactive	inactive			
Fc1cccc(CN(C2=NCCN2)c2c(Cl)cccc2Cl)c1	inactive	inactive	inactive			
CC1=CCC[C@@H]2[C@](CCc3ccoc3)(C(=O)O)[C@H](C)CC[C@@]12C	inactive	inactive	inactive			
COc1c(-c2ccc(O)cc2)cc(OC)c2c1oc1cc(O)c(OC3OC(CO)C(O)C3O)cc12 (configuration not stated)	4.62 µM (active)	inactive	inactive			
C/C=C1/[C@H](O[C@@H]2O[C@H](CO)[C@@H](O)[C@H](O)[C@H]2O)OC=C2C(=O)O[C@@H]3C[C@@H](C(C)CO)[C@H](COC(=O)C[C@H]21)[C@H]3C (some centres not stated)	inactive	inactive	inactive			
CC(C)=CCC[C@](C)(O[C@@H]1O[C@H](CO[C@@H]2OC[C@H](O)[C@H](O)[C@H]2O)[C@@H](O)[C@H](O)[C@H]1O)[C@H]1CC[C@]2(C)[C@@H]1[C@H](O)C[C@@H]1[C@@]3(C)CC[C@H](O[C@@H]4O[C@H](CO)[C@@H](O)[C@H](O)[C@H]4O[C@@H]4O[C@H](CO)[C@@H](O)[C@H](O)[C@H]4O)C(C)(C)[C@@H]3CC[C@]12C	inactive	inactive	inactive			
C=C1CC/C=C(/CO)C(=O)C[C@@H]2[C@@H]1C[C@@]2(C)COC(C)=O	11.9 µM (active)	inactive	inactive			
CC1CCC2(NC1)OC1C(O)C3C4CCC5CC(O[C@@H]6O[C@H](CO)[C@@H](O)[C@H](O)[C@H]6O[C@@H]6O[C@@H](C)[C@H](O)[C@@H](O)[C@H]6O)CCC5(C)C4CCC3(C)C1C2C (some centres not stated)	inactive	inactive	inactive			
COc1cc(/C=C/C(=O)O)ccc1O[C@@H]1O[C@H](CO)[C@@H](O)[C@H](O)[C@H]1O[C@@H]1OC[C@](O)(CO)[C@H]1O	inactive	inactive	inactive			
C[C@@H]1O[C@@H](O[C@@H]2[C@@H](O)[C@H](O[C@H]3[C@H](O[C@H]4CC[C@@]5(C)C(CC[C@]6(C)C5CC=C5[C@@H]7CC(C)(C)CC[C@]7(C(=O)O[C@@H]7O[C@H](CO)[C@@H](O)[C@H](O)[C@H]7O)CC[C@]56C)C4(C)C)O[C@H](C(=O)O)[C@@H](O)[C@@H]3O)OC[C@H]2O)[C@H](O)[C@H](O)[C@H]1O (some centres not stated)				351% [at 11.5 µM]	2.29% [at 11.6 µM]	-4.9% [at 11.5 µM]
COC(=O)C1=CO[C@@H](O[C@@H]2O[C@H](CO)[C@@H](O)[C@H](O)[C@H]2O)[C@H]2[C@@H]1C=C[C@]21C=C([C@H](C)OC(=O)/C=C/c2ccc(O[C@@H]3O[C@H](CO)[C@@H](O)[C@H](O)[C@H]3O)cc2)C(=O)O1	inactive	inactive	inactive			
C=C1CC23CC(=O)C4C(CO)(CO)CCCC4(C)C2CCC1C3 (configuration not stated)	inactive	inactive	inactive			
CC1=C2CC(C)(C)CC2C(O)C2=C(C1)C(=O)OC2O (configuration not stated)	inactive	inactive	inactive			
CC1(C)CCCC2(C)c3c4c(c(=O)oc(=O)c3=CCC12)=CCC1C(C)(C)CCCC41C (configuration not stated)	inactive	inactive	inactive			
CC1(C)Oc2ncnc(N)c2N=C1c1ccc(C2CCC(CC(=O)O)CC2)cc1 (configuration not stated)	inactive	inactive	inactive			
O=C(/C=C/c1ccc(O)c(O)c1)OC[C@H]1O[C@@H](OC2CCCCC2O)[C@H](O)[C@@H](O)[C@@H]1O (some centres not stated)	1.16 µM (active)	inactive	inactive			
O=C(O)c1ccncc1Nc1nn(CCN2CCC(F)(F)CC2)c2ccc(F)cc12	1.34 µM (active)	inactive	inactive			
CC1CCCCCCCc2cc(O)cc(O)c2C(=O)O1 (configuration not stated)	26.7 µM (active)	inactive	inactive			

SMILES	Potency [1]	Potency [2]	Potency [3]	activity change, negative = thiol reactive [1]	activity, negative = inhibition [2]	redox activity (% of DA3003) [3]
NC(=O)[C@H](Cc1ccccc1)NC(=O)[C@H](CCCN=C(N)N)NC(=O)C12CC3CC(CC(C3)C1)C2				37.2% [at 11.5 µM]	3.23% [at 11.6 µM]	-2.26% [at 11.5 µM]
O=C(Nc1ccn(Cc2c(F)cccc2C(F)(F)F)n1)c1c(F)cccc1F				27.2% [at 11.5 µM]	3.13% [at 11.6 µM]	-0.702% [at 11.5 µM]
O=C1C(Cl)=C(N2CCOCC2)C(=O)N1c1ccc(Cl)c(Cl)c1	inactive	inactive	inactive			
Cc1sc(C)c(C(=O)NC2(c3ccc(C(=O)O)cc3)CC2)c1Cc1ccc(C(F)(F)F)cc1	inactive	4.78 µM (active)	inactive			
COc1cc(O)c2c(c1Cl)CC(C)OC2=O (configuration not stated)	inactive	inactive	inactive			
Cc1cn(C[C@H](N)C(=O)O)c(=O)n(Cc2ccsc2C(=O)O)c1=O	inactive	inactive	inactive			
CCOC(=O)COc1ccc2c(c1)C[C@@H](NC[C@H](O)c1cccc(Cl)c1)CC2	inactive	inactive	inactive			
COC(=O)C1=COC(O[C@@H]2O[C@H](CO)[C@@H](O)[C@H](O)[C@H]2O)/C(=C\COC(=O)/C=C/c2ccccc2)C1CC(=O)OCCc1ccc(O)cc1 (some centres not stated)	inactive	inactive	inactive			
C[C@]1(OC(=O)/C=C/c2ccccc2)C[C@@H](O)[C@]2(O)C=CO[C@@H](O[C@@H]3O[C@H](CO)[C@@H](O)[C@H](O)[C@H]3O)[C@@H]21	inactive	inactive	inactive			
COc1c2c(c(C)c3c1C(=O)OC3)OC1(C)CC(O)C34OC(O)(CCC3(C)C1C2)OC4(C)C (configuration not stated)	inactive	inactive	inactive			
CC1(C)CC[C@]2(C(=O)O[C@@H]3O[C@H](CO)[C@@H](O)[C@H](O)[C@H]3O)CC[C@]3(C)C(=CCC4[C@@]5(C)C[C@@H](O)[C@H](O)[C@@](C)(CO)C5[C@H](O)C[C@]43C)C2[C@@H]1O (some centres not stated)	3.16 µM (active)	inactive	inactive			
COc1ccccc1CN[C@H]1CCCN[C@H]1c1ccccc1	inactive	inactive	inactive			
O=C(/C=C/c1ccc(O)cc1)O[C@H]1[C@H](OC2CCCCC2O)O[C@H](CO)[C@@H](O)[C@@H]1O (some centres not stated)	4.12 µM (active)	inactive	inactive			
On1ncc(C2CCNCC2)c1-c1cccc(-c2ccccc2)c1	inactive	inactive	inactive			
CCCNCCOc1ccc(NC(=O)c2c[nH]c3c2C(=O)CCC3)cc1F	inactive	inactive	inactive			
CC(C)C1CCC(C(=O)N[C@@H](Cc2ccccc2)C(=O)O)CC1 (some centres not stated)	inactive	inactive	inactive			
CC(C)c1ccc2c(c1)CCC1[C@](C)(C(=O)O)CCC[C@]21C (some centres not stated)	inactive	inactive	inactive			
CC1=C2CC(O)(C(C)(C)O)C(O[C@@H]3O[C@H](CO)[C@@H](O)[C@H](O)[C@H]3O)CC(C)C2CC1=O (some centres not stated)	3.67 µM (active)	inactive	inactive			
OC[C@H]1O[C@@H](Oc2cc(O)cc(-c3cc4ccc(O[C@@H]5O[C@H](CO)[C@@H](O)[C@H](O)[C@H]5O)cc4o3)c2)[C@H](O)[C@@H](O)[C@@H]1O	10.3 µM (active)	inactive	inactive			
C=C1C2CCC3C(CCC4[C@@]3(C)CCC[C@@]4(C)C(=O)O)(C2)[C@@H]1OC(=O)/C(C)=C\C (some centres not stated)	inactive	inactive	inactive			
CC1=C2C(=O)C=C(CO[C@@H]3O[C@H](CO)[C@@H](O)[C@H](O)[C@H]3O)[C@@H]2[C@H]2OC(=O)[C@H](C)[C@@H]2[C@@H](O)C1	inactive	inactive	inactive			
Cc1ccc(-n2nc(C(C)(C)C)cc2NC(=O)Nc2cc(COc3cccnc3)[nH]n2)cc1	inactive	inactive	inactive			
CN1CCN(C(=O)c2cc3cc(Cl)ccc3[nH]2)CC1	inactive	inactive	inactive			
C[C@]12CC/C(=N\OCC(=O)O)C=C1CC[C@@H]1[C@@H]2[C@@H](O)C[C@@]2(C)[C@H]1CC[C@]2(O)C(=O)CO	inactive	inactive	inactive			
CC(C)c1ccc2c(c1)C(O)CC1C(C)(C(=O)O)CCCC21C (configuration not stated)	inactive	inactive	inactive			
CC1(C)[C@H]2C[C@H](C/C=C\CCCC(=O)O)[C@@H](NC(=O)c3csc4ccc(O)cc34)[C@@H]1C2	inactive	inactive	inactive			
COc1ccc(C2OCC3C(c4cc(OC)c5c(c4)OCO5)OCC23)cc1OC (configuration not stated)	inactive	inactive	inactive			
